# An excerpt weighted towards active compounds, which were near 2.1% of everything screened.
# FUS yeast rescue: FUS proteinopathy suppression in yeast. hit rate 0.24% among 390,000. S. cerevisiae FUS-expressing, growth rescue, OD600, 24 h. Potency, µM (top dose mostly 76.6 µM), most hits filed as activators;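 note: plate controls were DMSO vehicle for no effect and reference control for full effect; nearly all actives have a fitted effect of over 55% in size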
#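 Yeast FUS proteinopathy model; galactose-induced FUS (2%), starting OD 0.005. Cpds in dilution series, 24hr, 30C, 99% humidity. Abs 600 nm growth. Pos ctrl CP55940 (top 92uM final); neg ctrl DMSO.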
# Abeta rescue: compounds reversing amyloid beta toxicity in yeast; yeast expressing A-beta42, growth rescue, OD600, 48 h; response scale: 0% DMSO, 100% iron-clioquinol control; hit rate 0.063% among 410,000; Potency, µM (titrated, usually from 46.1 µM), hits mostly activators; AID 1347071; note: nearly all actives have a fitted effect of over 55% in size
#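 Yeast growth medium received pinned compounds, then yeast cells expressing toxic A-beta were added; plates incubated at 30 C for 48 hr. Growth read as absorbance at 600 nm, normalized to DMSO and equimolar FeCl3 plus clioquinol controls.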
# aSyn yeast inh: alpha-synuclein toxicity inhibition in yeast | hit rate 0.14% among 370,000 | AID 652106 | Potency, µM (top dose mostly 46.1 µM), for inactives: at the highest dose growth rescue (activation), usual class: activators | Yeast expressing alpha-synuclein, growth rescue, BacTiter-Glo, 24 h; note: % of control where 0% means no effect; nearly all actives have a fitted effect of over 65% in size
#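 Screening used galactose-induced yeast with toxic alpha-synuclein levels, exposed to compound for 24 hr at 30 deg C. Cell growth, read with BacTiter-Glo luminescence, gave the measured signal.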
# TDP43 rescue: TDP-43 toxicity inhibition in yeast; TDP-43 expressing yeast growth rescue, BacTiter-Glo, 24 h; Potency, µM (titrated, usually from 46.1 µM), inactives show at the top dose growth rescue (activation), usual class: activators; hit rate 1.8% among 410,000; AID 652104; note: % of control where 0% means no effect; nearly all actives have a fitted effect of over 50% in size
#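 Yeast cells expressing TDP-43 under galactose induction are exposed to compounds for 24 hr at 30 deg C. BacTiter-Glo luminescence measures growth, so protective compounds score as activators.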
# * hit, by the source's call; i = inactive; ? = inconclusive; · = not tested or not shown. Calls come from the whole dose curve; as a rule, active = well fitted curve in the direction sought with a large enough effect; inconclusive = small, poorly fitted or top-dose-only effect, or another doubt; inactive = no such curve, though single readings can be large; an effect the other way counts as inactive or inconclusive. Potency is the fitted concentration of half-maximal effect.
SMILES,FUS yeast rescue,Abeta rescue,aSyn yeast inh,TDP43 rescue
CN(Cc1ccccc1)S(=O)(=O)c1cccc(C(=O)OCC2CCCCC2)c1,i,·,·,·
CN(c1ncnc2onc(-c3cccc(Cl)c3)c12)C1CCCCC1,i,i,·,22.4µM*
CCN(CC)CCCNC(=O)c1oc(=O)c2ccccc2c1-c1ccc(C)cc1,i,·,·,·
COc1ccc(CNC(=O)CCSCc2cccc(F)c2)cc1,i,i,15.0%,10µM*
CCNC(=S)N1CCN(c2ccc([N+](=O)[O-])cc2)CC1,i,i,-2.6%,4.6%
COc1ccc2c(c1)[nH]c1c(Cl)ncnc12,i,i,?,11.2µM*
Cc1ccc(C(=O)O/N=C(\c2ccccc2)c2cccnc2)cc1,i,i,-6.3%,17.8µM*
N#C/C(=C/c1ccccc1[N+](=O)[O-])c1nc(C2CC2)cs1,·,i,6.4%,?
Oc1ccc(-c2csc(Nc3ccccn3)n2)c(O)c1,i,i,-6.2%,20µM*
O=C(/C=C/c1ccccc1)CC(O)(c1ccccc1)C(F)(F)F (configuration not stated),i,i,?,12.6µM*
O=C(CCSc1ccccc1Cl)Nc1cccc([N+](=O)[O-])c1,i,i,1.6%,17.8µM*
O=C1/C(=C\c2ccc([N+](=O)[O-])cc2)CCc2ccccc21,i,i,-7.8%,?
COc1cc(NC(=O)c2cc(-c3ccccc3Cl)on2)cc(OC)c1OC,i,i,-26.2%,15.8µM*
CCCCNC(=O)c1onc(CSc2ccccn2)c1C(=O)NCCCC,i,i,12.1%,14.1µM*
COc1ccc(-c2noc(CSc3nc4ccccc4[nH]3)n2)cc1,i,i,·,11.2µM*
C=C1C2(C(=O)Nc3nccs3)CCC(C2)C1(C)C (configuration not stated),i,?,0.4%,12.6µM*
O=C(NCCCc1cnc[nH]1)NCCCN(Cc1ccc(Cl)cc1)c1ccc(Br)cn1,·,·,-9.4%,·
CCn1c(COc2ccc(C)cc2)nc2ccccc21,i,i,5.6%,11.2µM*
COc1ccc(OC)c(-c2noc(N3CCN(c4ccc(Cl)cc4)CC3)n2)c1,i,i,·,11.2µM*
CCN(CC)C(=O)CSc1nc2ccc(NC(=O)CSc3nccn3C)cc2s1,i,i,2.5%,-6.7%
CCOC(=O)[C@@]12CN(C(=O)OC(C)(C)C)CC=C1N(Cc1ccc(OC)cc1)C(=O)[C@H]2CC(=O)N1CCSCC1,i,·,·,·
CCOc1cc(C2c3c(-c4cc(C)ccc4O)n[nH]c3C(=O)N2CCCOC(C)C)ccc1O (configuration not stated),i,i,·,12.0%
COc1ccccc1CNC(=O)CSCc1cnn(-c2ccccc2)c1-n1cccc1,i,i,14.2%,17.8µM*
Cc1cc(C)c2c(n1)sc1c(N3CCCCC3)ncnc12,i,i,-8.7%,4.2%
CC1CC(C)CN(C(=O)CSCC(=O)Nc2nc(-c3cccs3)cs2)C1 (configuration not stated),i,i,-7.0%,0.0%
SMILES,FUS yeast rescue,Abeta rescue,aSyn yeast inh,TDP43 rescue
Cc1cc(NCCCCCCCNc2cc(C)nc3cc([N+](=O)[O-])ccc23)c2ccc([N+](=O)[O-])cc2n1,·,i,0.8%,14.1µM*
C=CCN1[C@H](C#N)[C@@H](c2ccccc2)[C@H]1CO,i,·,·,·
O=C(NCCC1=CCCCC1)C1CCN(C(=O)N2CCOc3ccc(Cl)cc32)CC1,i,?,·,28.2µM*
O=C1C2C(C(=O)N1/N=C/c1ccc([N+](=O)[O-])o1)C1C=CC2C12CC2 (configuration not stated),·,i,26.0%,17.8µM*
Cc1nn2c(=O)cc(COC(=O)c3c(F)cccc3Cl)nc2s1,i,i,13.3%,35.5µM*
Fc1ccccc1CSc1nnc(-c2cccnc2)o1,i,i,-2.0%,?
CC1CCN(c2nc(-c3ccncc3)nc3ccccc23)CC1,i,i,?,12.6µM*
Cc1c(C(O)(c2ccccc2)c2ccccc2)[n+]2ccccc2n1C,i,·,·,·
CCN(CC)c1ccc(NC(=O)c2c(C)nn(-c3ccc(F)cc3)c2-n2cccc2)c(C)c1,i,i,-4.0%,23.5%
CN(CCc1ccccn1)C(=O)c1cc2ccccn2n1,i,·,·,·
CC(=O)Nc1ccc(S(=O)(=O)N2CCN(c3cc(C)ccc3C)CC2)cc1,?,i,9.1%,28.2µM*
COc1ccc(CN2CN3Cc4cc(OC)ccc4C3CS2(=O)=O)cc1 (configuration not stated),i,·,·,·
CCN1C(=O)CSC1=Nc1ccc(Cl)c(Cl)c1,i,i,-17.0%,12.6µM*
O=C(Nc1cccc(NC(=O)c2cccc(F)c2)n1)c1cccc(F)c1,i,i,-2.5%,10µM*
CCCc1ccc(OCC(=O)O)cc1,i,i,-0.2%,-9.9%
CCn1c(C)c(C)c2cc(C(=O)N3CCc4ccccc4C3)ccc21,i,·,25.5%,20µM*
O=C(Cn1c(-c2cccs2)cc2cc(Cl)ccc21)NCc1ccccc1,i,i,·,2.8%
Cc1ccc(NC(=O)C2CCCN(c3cnccn3)C2)cc1Cl (configuration not stated),i,i,·,22.4µM*
O=c1c2cc3cccnc3nc2ncn1CCc1c[nH]c2ccccc12,i,·,·,·
COC(=O)c1ccccc1NC(=S)NC(=O)COc1ccccc1Cl,·,i,-10.8%,-3.6%
CC(C)C1C(=O)N(Cc2cn(CCC3OCCO3)nn2)CCS(=O)(=O)N1Cc1ccc(-c2ccc(F)cc2Cl)cc1 (configuration not stated),?,i,?,22.4µM*
COc1ccc(-c2nc(C)c(CCNS(=O)(=O)c3cc(Cl)ccc3Cl)s2)cc1,?,i,?,25.1µM*
O=C(NC1CCCCN(Cc2ccc(OC(F)(F)F)cc2)C1=O)c1ccc(F)c(F)c1 (configuration not stated),i,·,·,·
O=S(=O)(c1ccc(F)cc1)N1CN(Cc2ccco2)c2nc3ccccc3nc21,15.8µM*,i,-13.0%,2.3%

# Bioassay records: PubChem BioAssay, National Center for Advancing Translational Sciences (NCATS)
